This test concerns RARb:RXRa (NR concentration 270 nM, RXRa partner concentration 90 nM). In words: PBM binding z-score (relative to random genomic background probes); higher = stronger binding; sequences stand for … in GC…GCGATTGACAGCGTAGAATGAAGG
In short, it runs like this: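 Regression normalization was applied to scanned fluorescence from custom Agilent 4×180K protein-binding microarrays. Before scanning, arrays were incubated 1 h with ligand-free nuclear receptor dimers, and binding was detected with antibodies against each partner (one per run). Binding z-scores use the random background probes as reference.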
The sequence TCAGACACGTGAAGGTAACTCAGGTACGCAGTCG had a PBM binding z-score of 0.338.

As to CCTACTGGGCCATTCAAAGGTCATTGATCATATG, the PBM binding z-score is 3.72.

With CGTCAAAGTTCAAGGTAACGTATCAGAAAGCAGC, the PBM binding z-score came out at 4.98.

Sequence CCGTGTAGGTTATGGGGCATTCAGGCAACGGTGA gave a PBM binding z-score of 1.33.

For the sequence CGTCCAAGGTCAATGCTAGGTCCGTGAAAGCATT, the PBM binding z-score came out at 4.91.

With TCTTGTAGATCAAGCAGGTTACGAAAGCCTGAGT, the PBM binding z-score is 0.516.

The sequence ATCTCTAGGTAAAGTTCAGTGCAAGATCGATAGA showed a PBM binding z-score of 2.78.

AGTCAAAGTTCATCTAGGTGACGTAAGATATGCT yielded a PBM binding z-score of 4.8.

CGTCCAAGATCAGAGAGGTCAGTGAATGCCGAGT displayed a PBM binding z-score of 2.95.

Take CAGCCTAGGTCAGAGCCAGTATAGGAGGAACGTT: the PBM binding z-score came to 3.08.

For GCTAGCTGGTCAGTAAAAGGTCACACACCGGTCG, the PBM binding z-score worked out at 4.23.

Consider TCTGCTAGCTCAACGATGGTCAGCTAATCTGCTA, for which the PBM binding z-score was -0.267.

For the sequence AGAATGAGGTTATACGTAGATTAGGGAAGAAAGT, the PBM binding z-score is 1.63.

With TCTTGTAGATCAATTGAGGTTAAGAAAGTGCGCT, the PBM binding z-score came to 0.758.

GGAACGAGGGCAACTTGATAGCAGAGTTTGATGG had a PBM binding z-score of 2.72.

Sequence TCGAGTAAGTTAGGGGCATTCAGAATGGCGTCGA returned a PBM binding z-score of 0.456.

Take CCTACTGGGCCAAAGGTCATTGCTTCCAATGCTC: the PBM binding z-score turned out to be 4.49.

With TTACCAAGGTGAAGATCGTTGATCCCTCTGTAGA, the PBM binding z-score amounted to 1.26.

In the case of CCAGGCAGGTGAAAGGTAACTCAGTCTGGTACGC, the PBM binding z-score stood at 1.02.

Sequence CCTCGGAGGACAGAAGGTCAGAGGTGTCCGCTTT yielded a PBM binding z-score of 3.32.

Regarding GCGACTGGGGCAAAGCAGGTTACCATTAGGTTGG, the PBM binding z-score is 0.975.

Consider TCTCGGAGAACACGAAAGGTCAGAGCTCGACATC, for which the PBM binding z-score stood at 3.55.

Sequence CCTTACGGGTCAAGAGGTTATAGCACGACGAGCG returned a PBM binding z-score of 4.3.

TAGCCTAGGTCGTGGGCCAGTATACCACGCGAAC: the PBM binding z-score is 1.19.

The sequence TCATATAGGTAAATGCTAGGTGAAGGTCCGATCT yielded a PBM binding z-score of 0.552.

The sequence CCGAGTAGGTTATGGGGCATTCTGGCAACGGTGA showed a PBM binding z-score of 0.978.

The sequence TCATATAGGTTAACAGGTGAAAGTCCGTAAGTTA registered a PBM binding z-score of 2.08.

Sequence CCTCGGAGGACAGAAGGTCAGAGATGTCCGCTTT displayed a PBM binding z-score of 3.01.

In turn, GCTTGTAGATCAATGTTAAGAAAGACTAAGCTAA had a PBM binding z-score of -0.399.

As for GGAACGAAGGCAAGTTGATAGCAGAGTTTGATGG, the PBM binding z-score was -0.503.

On to CCTAGTTGGCCAGGAGGTCACACACCGGATATGA, for which the PBM binding z-score was 3.41.

As to GATACAGGATCAAGGCCAGAGTACGCGTATTGAT, the PBM binding z-score came to 0.164.

With ATATGTAGGTTATCGAGTCATTCAGTTTGCGCAT, the PBM binding z-score stood at 0.872.

ACTATCAGTTGACTTAGGGCAACCGATACGACGC yielded a PBM binding z-score of 0.877.

The sequence CATACAAGGTCAGCTAGGCCAGAGTAGGGACGGC gave a PBM binding z-score of 4.89.

As to CGTCGAAGTTCAACTAAGGTAACGTAAAGCACGC, the PBM binding z-score was found to be 3.74.

ATATGTAGGTTATATCCGGGTCATTCAGGCTATG displayed a PBM binding z-score of 2.13.

For the sequence TCTGGTTGGTCACGGAGGTCACACACGACGGGTA, the PBM binding z-score amounted to 4.

Take TCGAGTAGGTTAGTCGGGGCATGCAGCCAACATA: the PBM binding z-score turned out to be 0.512.

CCTAACGGGTCACGAGGTTATAGCACGACGAGCG had a PBM binding z-score of 4.27.

Values taken from the supplement of paper PMC6555819.
